Laboratory results taken from PubChem BioAssay (NCATS).
Inconclusive results are not listed. Calls of active or inactive are those of the source. The call rests on the fitted dose curve; in most records, active means well fitted curve in the direction sought with a large enough effect; inconclusive means small, poorly fitted or top-dose-only effect, or another doubt; inactive means no such curve, though single readings can be large; an effect the other way counts as inactive or inconclusive.

Key:
[1] = target: Cellular tumor antigen p53 (Homo sapiens) (UniProt P04637); assay: Primary qHTS for small molecule compounds that upregulate eGFP-tagged delta133p53alpha (in N-terminal) cells. (AID 2060322); conditions: NCI-H358 eGFP-delta133p53alpha fluorescence, 24 h; activation: hits give high values;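 further: cells pre-induced with doxycycline then dosed without doxycycline; 0% = DMSO vehicle and 100% = reference activator; nearly all actives have a fitted effect of over 75% in size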
Chain of Cellular tumor antigen p53 (Homo sapiens) (P04637 whole entry, looked up): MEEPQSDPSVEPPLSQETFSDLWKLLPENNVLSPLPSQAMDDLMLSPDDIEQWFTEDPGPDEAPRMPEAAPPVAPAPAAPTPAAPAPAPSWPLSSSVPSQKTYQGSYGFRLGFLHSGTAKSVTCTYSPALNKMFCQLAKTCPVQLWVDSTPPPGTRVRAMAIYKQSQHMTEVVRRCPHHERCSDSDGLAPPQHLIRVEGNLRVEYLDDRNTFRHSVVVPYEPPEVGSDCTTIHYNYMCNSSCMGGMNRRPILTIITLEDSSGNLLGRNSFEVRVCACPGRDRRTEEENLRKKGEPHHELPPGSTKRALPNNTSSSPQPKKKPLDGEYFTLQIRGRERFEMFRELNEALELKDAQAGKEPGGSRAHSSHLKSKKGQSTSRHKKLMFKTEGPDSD
How it was run: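 NCI-H358 cells pre-induced 24 h with 10 ng/ml doxycycline for eGFP-delta133p53alpha, plated dox-free and exposed 24 h at 37C to titrated compounds. Fixed, Hoechst-stained; gated GFP peak intensity by laser scanning cytometry, normalized to DMSO (0%) and 57.5 uM 5-azacytidine (100%).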

[2] = target: Aldehyde dehydrogenase, mitochondrial (Homo sapiens) (UniProt P05091); assay: qHTS for Inhibitors of the Aldehyde Dehydrogenase Family (ALDH2) Primary screen (AID 2061308); conditions: ALDH2 enzyme inhibition qHTS, 1536-well; series mostly up to 56 µM;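 further: plate controls were vehicle for no effect and reference inhibitor for full effect; nearly all actives have a fitted effect of over 55% in size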
[3] = target: Retinaldehyde dehydrogenase 3 (Homo sapiens) (UniProt P47895); assay: qHTS for Inhibitors of the Aldehyde Dehydrogenase Family (ALDH1A3) Primary screen (AID 2061315); conditions: ALDH inhibition qHTS; series mostly up to 56 µM;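 further: plate controls were DMSO vehicle for no effect and reference inhibitor for full effect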

CC1C2=CC(=O)OC2(O)CC2C1C(OC(=O)c1ccccc1)C(OC(=O)c1ccccc1)C1(O)C2(C)CCC(O)C1(C)C(=O)O (centres undefined)
inactive: activation [1] 26.7% | Potency [2] | Potency [3]

CCOCc1cc(OC)c(-c2ccc(C[C@H](NC(=O)c3c(F)cccc3F)C(=O)O)cc2)c(OC)c1
inactive: activation [1] -5.67% | Potency [2] | Potency [3]

CCCCC(=O)N(Cc1ccc(-c2ccccc2-c2nn[nH]n2)cc1)C(C(=O)O)C(C)C (centres undefined)
inactive: activation [1] 0% | Potency [2] | Potency [3]

C[C@@H]1C[C@H](O[C@@H]2O[C@H](CO[C@@H]3OC[C@](O)(CO)[C@H]3O)[C@@H](O)[C@H](O)[C@H]2O)CC(C)(C)[C@H]1/C=C/[C@@H](C)O
inactive: activation [1] -29.5% | Potency [2] | Potency [3]

CC1(C)C2CC(OC3OC(COC4OCC(O)(CO)C4O)C(O)C(O)C3O)C1(C)CC2O (centres undefined)
inactive: activation [1] 1.79% | Potency [2] | Potency [3]

C/C=C/C=C/C=C/C(=O)O[C@@H]1C=C(CO)C(O)(C(=O)OC)[C@@]2(C)CCCC(C)(C)C12 (some centres undefined)
inactive: activation [1] -10.7% | Potency [2] | Potency [3]

C/C=C(\C)C(=O)O[C@H]1C[C@](C)(O)[C@H]2CC=C(C)[C@H]2[C@@H]2OC(=O)[C@H](C)[C@H]21
inactive: activation [1] -15.2% | Potency [2] | Potency [3]

CC(C)=CCC/C(C)=C/CC/C(C)=C/COC1OC(COC2OCC(OC3OCC(O)C(O)C3O)C(O)C2O)C(O)C(OC2OC(C)C(OC3OC(C)C(OC4OCC(OC5OC(C)C(O)C(O)C5O)C(O)C4O)C(O)C3O)C(O)C2O)C1O (centres undefined)
inactive: activation [1] 4.58% | activity change, negative = inhibition [2] 7.18% [at 11.2 µM] | activity change, negative = inhibition [3] -4.87% [at 11.2 µM]
